This is one part of the list. The true hit rate is not given.

The assay deals with furin, P09958. Put plainly: furin cleavage Z-score vs untreated control; higher = more cleavage, active = 3.5 or more, inactive = 1 or less, 8 variable residues between constant flanks. Summed up:
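The cleavage Z-score is the log read count relative to furin-free reactions, lowess-adjusted and scaled by median absolute deviation. Counts came from sequencing DNA released from bead-bound 8-mer peptide–cDNA fusions after digestion with purified furin for 7.5, 15 or 30 min.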
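Also: purified furin at 1:10 enzyme:substrate in 50 mM HEPES pH 7.5.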

Sequence of furin, P09958 (P09958 whole entry, the tested form may be a part): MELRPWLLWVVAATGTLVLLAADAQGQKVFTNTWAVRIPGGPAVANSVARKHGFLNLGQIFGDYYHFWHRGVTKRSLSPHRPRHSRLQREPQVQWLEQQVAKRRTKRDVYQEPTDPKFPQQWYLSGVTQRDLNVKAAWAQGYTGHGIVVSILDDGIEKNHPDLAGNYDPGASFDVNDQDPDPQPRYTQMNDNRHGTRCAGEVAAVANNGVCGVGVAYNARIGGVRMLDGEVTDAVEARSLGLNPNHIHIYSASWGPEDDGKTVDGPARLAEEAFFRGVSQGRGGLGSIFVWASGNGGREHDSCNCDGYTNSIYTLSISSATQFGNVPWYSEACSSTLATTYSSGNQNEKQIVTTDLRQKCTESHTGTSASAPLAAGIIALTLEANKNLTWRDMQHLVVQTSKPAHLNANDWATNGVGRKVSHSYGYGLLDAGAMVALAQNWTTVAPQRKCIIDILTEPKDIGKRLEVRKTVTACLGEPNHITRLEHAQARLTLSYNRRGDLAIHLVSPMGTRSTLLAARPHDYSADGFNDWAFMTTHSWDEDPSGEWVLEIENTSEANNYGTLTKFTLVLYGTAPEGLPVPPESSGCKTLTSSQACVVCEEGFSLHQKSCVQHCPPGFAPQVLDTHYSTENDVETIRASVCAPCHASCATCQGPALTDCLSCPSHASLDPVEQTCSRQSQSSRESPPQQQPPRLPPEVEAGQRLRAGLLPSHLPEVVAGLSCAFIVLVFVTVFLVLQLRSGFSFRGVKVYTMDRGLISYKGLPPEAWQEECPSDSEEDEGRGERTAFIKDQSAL

CALLLLLALPAGNASASA [HC559]: the “furin cleavage Z-score” value is, setting by setting: (7.5 min) -0.496 (inactive); (15 min) -0.0246 (inactive); (30 min) -1.1 (inactive).

For CATDPCSGSWAGNASASA [HC1851], the “furin cleavage Z-score” value (7.5 min) is -1.13 (inactive), the “furin cleavage Z-score” value (15 min) was -1.19 (inactive) and the “furin cleavage Z-score” value (30 min) was -1.08 (inactive).

On to CAAILDMIAGAGNASASA [HC332], for which the “furin cleavage Z-score” value by setting is: (7.5 min) 0.577 (inactive); (15 min) 0.516 (inactive); (30 min) -0.84 (inactive).

Regarding CASKAHGIDPAGNASASA [HC795], the “furin cleavage Z-score” value reads like this: (7.5 min) -1.17 (inactive); (15 min) -1.03 (inactive); (30 min) 1.13.

On to CASKSLSKRSAGNASASA [FS-721], for which the “furin cleavage Z-score” value is 8.05 (active) (7.5 min), 10.1 (active) (15 min) and 6.73 (active) (30 min).

For the sequence CATVPCSGSWAGNASASA [HC1850], the “furin cleavage Z-score” value reads like this: (7.5 min) -0.242 (inactive); (15 min) -1.82 (inactive); (30 min) -1.24 (inactive).

CARKRRGTKGAGNASASA [FS-1959]: the “furin cleavage Z-score” value was 8.4 (active) (7.5 min), 9.53 (active) (15 min) and 8.24 (active) (30 min).

Regarding CARKRRGTGYAGNASASA [FS-2565], the “furin cleavage Z-score” value is, setting by setting: (7.5 min) 9.5 (active); (15 min) 11.3 (active); (30 min) 9.57 (active).

As to CARKDRRKKGAGNASASA [FS-2035], the “furin cleavage Z-score” value runs as follows: (7.5 min) 0.369 (inactive); (15 min) 0.879 (inactive); (30 min) 1.04.

Consider CATDALMTGYAGNASASA [HC879], for which the “furin cleavage Z-score” value is 0.343 (inactive) (7.5 min), 0.0305 (inactive) (15 min) and 0.976 (inactive) (30 min).

Regarding CARKRRIVSGAGNASASA [FS-2348], the “furin cleavage Z-score” value (7.5 min) is -0.706 (inactive), the “furin cleavage Z-score” value (15 min) was 0.0646 (inactive) and the “furin cleavage Z-score” value (30 min) was -1.35 (inactive).

Take CARKRRSIRYAGNASASA [FS-2975]: the “furin cleavage Z-score” value is 8.7 (active) (7.5 min), 10.2 (active) (15 min) and 9.27 (active) (30 min).

For CAPPDSDAESAGNASASA [HC1349], the “furin cleavage Z-score” value was -1.81 (inactive) (7.5 min), -1.84 (inactive) (15 min) and -0.313 (inactive) (30 min).

As for CARHYRPTGYAGNASASA [FS-2682], the “furin cleavage Z-score” value is, setting by setting: (7.5 min) -1.08 (inactive); (15 min) -0.433 (inactive); (30 min) -0.26 (inactive).

Take CARKRREAESAGNASASA [FS-2972]: the “furin cleavage Z-score” value by setting is: (7.5 min) 12 (active); (15 min) 12.2 (active); (30 min) 8.7 (active).

For the sequence CAVVCESMSYAGNASASA [HC93], the “furin cleavage Z-score” value is 1.27 (7.5 min), 1.17 (15 min) and 0.112 (inactive) (30 min).

Consider CAGLPVCQDHAGNASASA [HC934], for which the “furin cleavage Z-score” value is -1.12 (inactive) (7.5 min), -0.715 (inactive) (15 min) and -0.789 (inactive) (30 min).

As for CAMEECSQHVAGNASASA [HC1770], the “furin cleavage Z-score” value (7.5 min) was 0.37 (inactive), the “furin cleavage Z-score” value (15 min) was -0.816 (inactive) and the “furin cleavage Z-score” value (30 min) is 0.885 (inactive).

In the case of CAGLAGAAIGAGNASASA [HC1077], the “furin cleavage Z-score” value was 0.0949 (inactive) (7.5 min), -0.583 (inactive) (15 min) and -1.05 (inactive) (30 min).

CATTPCSGSRAGNASASA [HC1933]: the “furin cleavage Z-score” value reads like this: (7.5 min) -1.1 (inactive); (15 min) 1.02; (30 min) 0.7 (inactive).

Turning to CAEWVVCCSMAGNASASA [HC2128], the “furin cleavage Z-score” value was -0.594 (inactive) (7.5 min), 0.0553 (inactive) (15 min) and 0.122 (inactive) (30 min).

As for CANKRRGGTAAGNASASA [WN5], the “furin cleavage Z-score” value (7.5 min) is -0.513 (inactive), the “furin cleavage Z-score” value (15 min) was -0.365 (inactive) and the “furin cleavage Z-score” value (30 min) is 0.516 (inactive).

As to CARKRRGGPSAGNASASA [FS-2564], the “furin cleavage Z-score” value is 3.55 (active) (7.5 min), 5.66 (active) (15 min) and 4.4 (active) (30 min).

As to CARKRRTGFGAGNASASA [FS-2978], the “furin cleavage Z-score” value is -1.31 (inactive) (7.5 min), 1.08 (15 min) and 1.25 (30 min).

In the case of CARKHPDATYAGNASASA [HC454], the “furin cleavage Z-score” value by setting is: (7.5 min) -0.794 (inactive); (15 min) -0.15 (inactive); (30 min) -3 (inactive).

On to CARKRRTATYAGNASASA [FS-2977], for which the “furin cleavage Z-score” value is, setting by setting: (7.5 min) 4.55 (active); (15 min) 6.85 (active); (30 min) 6.75 (active).

Take CARKRRCSLSAGNASASA [FS-1829]: the “furin cleavage Z-score” value was 4.81 (active) (7.5 min), 7.32 (active) (15 min) and 6.54 (active) (30 min).

For CATDVVCCSMAGNASASA [HC2118], the “furin cleavage Z-score” value runs as follows: (7.5 min) 1.2; (15 min) 0.0514 (inactive); (30 min) -0.681 (inactive).

Take CAFIPVENLEAGNASASA [HC758]: the “furin cleavage Z-score” value is -2.14 (inactive) (7.5 min), -0.887 (inactive) (15 min) and -1.28 (inactive) (30 min).

Turning to CAMEECSVHLAGNASASA [HC1730], the “furin cleavage Z-score” value (7.5 min) is -0.159 (inactive), the “furin cleavage Z-score” value (15 min) is -0.406 (inactive) and the “furin cleavage Z-score” value (30 min) was 0.608 (inactive).

In the case of CAEPHRRRRKAGNASASA [FS-415], the “furin cleavage Z-score” value (7.5 min) is 4.43 (active), the “furin cleavage Z-score” value (15 min) was 5.99 (active) and the “furin cleavage Z-score” value (30 min) was 6.78 (active).

As to CAEPRRSRRKAGNASASA [FS-23], the “furin cleavage Z-score” value (7.5 min) is 3.35, the “furin cleavage Z-score” value (15 min) was 6.04 (active) and the “furin cleavage Z-score” value (30 min) is 5.36 (active).

CARQGRSGQKAGNASASA [FS-2063]: the “furin cleavage Z-score” value by setting is: (7.5 min) -0.381 (inactive); (15 min) 0.885 (inactive); (30 min) -0.813 (inactive).

Take CAEPLRKKKKAGNASASA [FS-1320]: the “furin cleavage Z-score” value (7.5 min) is -0.899 (inactive), the “furin cleavage Z-score” value (15 min) was -0.615 (inactive) and the “furin cleavage Z-score” value (30 min) was -0.879 (inactive).

For CARRRRKQRKAGNASASA [FS-2791], the “furin cleavage Z-score” value by setting is: (7.5 min) 2.34; (15 min) 4.43 (active); (30 min) 4.61 (active).

On to CAMDYRGRRKAGNASASA [FS-1544], for which the “furin cleavage Z-score” value was -0.964 (inactive) (7.5 min), -0.642 (inactive) (15 min) and 0.39 (inactive) (30 min).

As for CACRRRRRRKAGNASASA [FS-583], the “furin cleavage Z-score” value was 7.53 (active) (7.5 min), 8.14 (active) (15 min) and 6.13 (active) (30 min).

Consider CAVYHGAGTRAGNASASA [HC701], for which the “furin cleavage Z-score” value is -1.21 (inactive) (7.5 min), -0.779 (inactive) (15 min) and -0.813 (inactive) (30 min).

CALLMCAVHPAGNASASA [HC598]: the “furin cleavage Z-score” value by setting is: (7.5 min) -0.584 (inactive); (15 min) -1.05 (inactive); (30 min) -0.438 (inactive).

As for CALERRSVYTAGNASASA [FS-1986], the “furin cleavage Z-score” value reads like this: (7.5 min) -0.7 (inactive); (15 min) 0.537 (inactive); (30 min) -0.997 (inactive).

Turning to CAKTPCSGSWAGNASASA [HC1834], the “furin cleavage Z-score” value (7.5 min) was -1.42 (inactive), the “furin cleavage Z-score” value (15 min) was -1.89 (inactive) and the “furin cleavage Z-score” value (30 min) is -1.1 (inactive).

Consider CAQREVPCHRAGNASASA [HC2442], for which the “furin cleavage Z-score” value is 1.83 (7.5 min), 1.74 (15 min) and 0.0102 (inactive) (30 min).

In the case of CALMRRRRRKAGNASASA [FS-1599], the “furin cleavage Z-score” value by setting is: (7.5 min) 8.11 (active); (15 min) 10.6 (active); (30 min) 8.59 (active).

In the case of CAWTVYHGAGAGNASASA [HC700], the “furin cleavage Z-score” value is, setting by setting: (7.5 min) -0.0993 (inactive); (15 min) 1.58; (30 min) 1.31.

The values are drawn from the supplement of paper PMC3545927.
